Legend:
Test in all cases: PBM binding z-score (relative to random genomic background probes); higher = stronger binding; sequences stand for … in GC…GCGATTGACAGCGTAGAATGAAGG
[1] = tested on: FXR:RXRa (NR concentration 270 nM, RXRa partner concentration 90 nM)
How it was run: (§1)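 Probes were double-stranded and carried 34-nt variable regions with direct-repeat seeds, single-nucleotide variants, half-site ablations and random human genomic background sequences, printed on custom Agilent 4×180K protein-binding microarrays. Arrays were incubated 1 h with ligand-free nuclear receptor dimers in PBS pH 7.4, 2% milk, 0.02% Triton X-100, 1 mM DTT, 0.2 mg/mL BSA and 0.4 mg/ml salmon testes DNA. Antibodies against each partner (one per run) detected binding, and scanned fluorescence was regression-normalized. Binding z-scores use the random background probes as reference.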

[2] = tested on: LXRa:RXRa (NR concentration 270 nM, RXRa partner concentration 90 nM)
How it was run: as §1

[3] = tested on: LXRa homodimer (NR concentration 270 nM)
How it was run: as §1

[4] = tested on: LXRb:RXRa (NR concentration 270 nM, RXRa partner concentration 90 nM)
How it was run: as §1

[5] = tested on: LXRb homodimer (NR concentration 270 nM)
How it was run: as §1

[6] = tested on: PPARa:RXRa (NR concentration 270 nM, RXRa partner concentration 90 nM)
How it was run: as §1

[7] = tested on: PPARg:RXRa (NR concentration 180 nM, RXRa partner concentration 90 nM)
How it was run: as §1

[8] = tested on: PPARg:RXRa 270nM:90nM, anti-RXR (NR concentration 270 nM, RXRa partner concentration 90 nM)
How it was run: as §1

[9] = tested on: PPARg:RXRa 30nM:10nM, anti-RXR (NR concentration 30 nM, RXRa partner concentration 10 nM)
How it was run: as §1

[10] = tested on: PPARg:RXRa 90nM:30nM, anti-RXR (NR concentration 90 nM, RXRa partner concentration 30 nM)
How it was run: as §1

Sequence | PBM binding z-score [1] | PBM binding z-score [2] | PBM binding z-score [3] | PBM binding z-score [4] | PBM binding z-score [5] | PBM binding z-score [6] | PBM binding z-score [7] | PBM binding z-score [8] | PBM binding z-score [9] | PBM binding z-score [10]
CCTCGGAGGACAGAAGGTTAGAGCTGTCCGCTTT | 0.0561 | 0.0136 | -0.236 | -0.312 | -1.14 | -0.123 | -0.506 | -0.434 | -0.944 | -0.855
CGTCCAAGGTCAAATGTCAGTGAAGAGATGACGG | 7.54 | 5.76 | 1.47 | 4.6 | 2.22 | 6.09 | 6.34 | 6.37 | 3.35 | 5.7
AGAACCAGGGCACGCTGAGTTGATAGCAGAGTAG | -0.172 | 0.136 | -0.611 | -0.397 | -1.03 | 1.29 | 1.55 | 1.19 | -0.116 | 0.466
GCATATAGGGAATACAAGGTGAAAGTCCGATTGT | 0.23 | -0.211 | -0.101 | -0.103 | -0.489 | 0.924 | 0.818 | 0.797 | 0.0214 | 0.338
TCTAGTTGGTCACGGAGGTCACATACGACGGGTA | 3.08 | 3.35 | 2.47 | 3.46 | 0.637 | 3.93 | 3.1 | 3.94 | 3.8 | 3.63
ACTAGCAGGCCAAGCTTGGGTCACTCAAACAAAG | -0.0796 | 0.111 | -0.692 | 0.455 | -0.932 | 1.22 | 0.00964 | 0.21 | -0.684 | -0.194
AGAATGAGGTTAAGATCAGCGAAACAGAATACAT | 2.2 | 1.69 | -0.0518 | 1.54 | -0.0572 | 3.72 | 2.3 | 2.38 | 0.794 | 1.74
CCTATTGGGCCAAGGTCATTGATCAGTCAAAGCA | 3.16 | 2.92 | 0.821 | 2.85 | -0.34 | 3.83 | 2.79 | 3.83 | 1.37 | 3.21
ATTCAAAGTTCATCTAGGTAACGTAAGATATGCT | 6.71 | 6.24 | 6.17 | 3.99 | 2.84 | 4.52 | 4.18 | 4.51 | 1.84 | 3.39
CAAACTAGGTCAAGAGGTCCAAGTCCGCTTCCCG | 3.7 | 2.26 | 0.265 | 1.6 | 0.102 | 4.52 | 7.57 | 6.68 | 4.65 | 6.56
TAGCCTAGGTGATGCGGGCCAGTATAGTGTCGGC | -0.724 | -0.891 | -0.841 | -1.2 | -1.39 | -0.486 | -0.087 | -0.902 | -1.01 | -0.934
GGAACGAGGGCATTCGAGTTGATATCATGGCGAT | 1.43 | 2.06 | -0.497 | 0.289 | -0.383 | 1.64 | 1.04 | 0.683 | 0.332 | 0.448
GTACCAAGGTGAATAGCTCGTTGATGAGTAGGCG | -0.0145 | 0.0679 | -0.285 | -0.246 | -0.451 | 0.416 | 0.554 | 0.238 | -0.33 | -0.123
ATACCAAGGTGATAGTGAGGTCGTTGATACTAAC | 1.53 | 1.39 | 0.943 | 1.4 | 0.0823 | 1.81 | 0.759 | 0.98 | 0.458 | 0.738
ACCTCTAGGTAACAAGTTCAGTGAAAGAGAGGAC | 0.245 | 0.295 | 0.188 | 0.426 | -0.0173 | 1.02 | 1.18 | 1.5 | 0.452 | 1.29
TCGAGTAGGTTAGCAATGGGGCATTCAGCTTTCT | -0.119 | 0.188 | -0.715 | 0.235 | -0.623 | 0.539 | -0.248 | 0.643 | 1.08 | 1.09
TAGCCTAGGTCATTGGGCCAGTAAAGTACGCATC | 4.37 | 3.38 | 0.448 | 2.29 | 0.0341 | 4 | 3.28 | 3.76 | 1.14 | 2.4
CGAACTAGGTCATTGACAGGACAGTGACTAGTAA | 4.31 | 2.96 | 0.385 | 1.79 | 0.0478 | 4.71 | 7.47 | 6.11 | 3.43 | 5.59
TCAGACAGGTGAAGTTAACTCAGGTACGCAGTCG | 0.865 | 0.967 | 0.0333 | 0.725 | -0.0783 | 1.17 | 0.534 | 2.18 | 3.93 | 2.75

Source: the supplement of paper PMC6555819
